Test results as given in PubChem BioAssay (Tox21).
Results filed as inconclusive are left out. Active and inactive are the calls of the source. Unless noted, the call rests on the fitted dose curve; in most records, active means well fitted curve in the direction sought with a large enough effect in the repeat runs; inconclusive means weak or mixed curves; inactive means no such curve, though single readings can be large; an effect the other way counts as inactive or inconclusive.

How the values were obtained:
[1] = qHTS assay for small molecule agonists of the p53 signaling pathway (AID 651631; calls by dose curve; further: nearly all actives have a fitted effect of over 15% in size)
Outline: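 Beta-lactamase reporter activity under p53 response elements was quantified in HCT-116 cells by FRET fluorescence, following 16 h incubation with test compounds at 37 °C and 2 h substrate development at room temperature.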

[2] = qHTS assay for small molecules that induce genotoxicity in human embryonic kidney cells expressing luciferase-tagged ATAD5 (AID 651632); further: nearly all actives have a fitted effect of over 15% in size
Outline: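 Cells were seeded at 2,000 per well, dosed with compound, and incubated 16 hr at 37C in 5% CO2. Luciferase activity was then quantified after a 30 min room-temperature incubation with Amplite.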

[3] = qHTS assay for small molecule agonists of the p53 signaling pathway - cell viability (AID 651633; calls by dose curve;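 further: p53RE-bla HCT reporter cells with a stable beta-lactamase p53 reporter; series mostly up to about 83 µM; nearly all actives have a fitted effect of over 30% in size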)
Outline: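 p53RE-bla cells were treated with compound for 16 hours at 37 C. Cytotoxicity was then measured as CellTiter-Glo luminescence after 30 min at room temperature.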

[4] = qHTS assay for small molecules that induce genotoxicity in human embryonic kidney cells expressing luciferase-tagged ATAD5 - cell viability (AID 651634; calls by dose curve; further: nearly all actives have a fitted effect of over 25% in size)
Outline: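 Cells (HEK293T, luciferase-tagged ATAD5) are seeded at 2,000 per well, dosed with compound or DMSO vehicle, and incubated 15.5 hr at 37C and 5% CO2. CellTiter-Fluor is added for 30 min before fluorescence is measured.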

[5] = qHTS assay for small molecule disruptors of the mitochondrial membrane potential - cell viability (AID 720634; calls by dose curve;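 further: human HepG2 liver cancer cells; series mostly up to about 83 µM; nearly all actives have a fitted effect of over 20% in size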)
Outline: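 Cytotoxicity was measured by ATP quantitation in HepG2 wells that had first been treated with compound for 1 hr and stained with m-MPI dye; CellTiter-Glo incubation was 30 min at room temperature.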

[6] = qHTS assay for small molecule disruptors of the mitochondrial membrane potential (AID 720635)
Outline: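 HepG2 cells exposed to compound 1 hr at 37C, then Mito-MPS dye 30 min. Ratio read of aggregate (540/590 nm) versus monomer (490/535 nm) fluorescence.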

[7] = qHTS assay to test for compound auto fluorescence at 590 nm (red) in HepG2 cells (AID 720674)
Outline: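 Fluorescence at 590 nm emission following 540 nm excitation was recorded from HepG2 wells one hour after compound transfer, with DMSO-only wells as vehicle and Rose Bengal sodium equivalency as the scale.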

[8] = qHTS assay to test for compound auto fluorescence at 535 nm (green) in HepG2 cells (AID 720675)
[9] = qHTS assay to test for compound auto fluorescence at 460 nm (blue) in HEK293 cells (AID 720678)
Outline: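 Auto fluorescence in the blue band was quantified as triamterene equivalency. HEK293 cells were seeded at 2,000/well, dosed after a 4-5 hr attachment, and kept overnight at 37C before the 405/460 nm reading.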

[10] = qHTS assay to test for compound auto fluorescence at 590 nm (red) in HEK293 cells (AID 720679)
Outline: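 Autofluorescence equivalency to Rose Bengal sodium, 540/590nm, in HEK293 cells exposed overnight to 23 nL compound per well.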

[11] = qHTS assay to test for compound auto fluorescence at 535 nm (green) in HEK293 cells (AID 720680)
[12] = qHTS assay to test for compound auto fluorescence at 460 nm (blue) in HEK293 cell free culture (AID 720681)
Outline: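 Compounds were added to cell-free DMEM with 10% FBS and fluorescence read directly. The blue channel used 405 nm excitation and 460 nm emission, with triamterene as the reference fluorophore.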

[13] = qHTS assay to test for compound auto fluorescence at 535 nm (green) in HEK293 cell free culture (AID 720682)
Outline: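 Each library compound, or DMSO control, is added by pintool to medium alone, comprising DMEM and 10% FBS. Emission at 535 nm following 485 nm excitation is quantified against fluorescein.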

[14] = qHTS assay to test for compound auto fluorescence at 590 nm (red) in HEK293 cell free culture (AID 720683)
Outline: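 Cell-free wells of DMEM with 10% FBS received compound, and intrinsic fluorescence was read at excitation/emission 540/590 nm. Values expressed as equivalence to Rose Bengal sodium.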

[15] = qHTS assay to test for compound auto fluorescence at 460 nm (blue) in HepG2 cell free culture (AID 720685)
Outline: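 Cell-free plates of MEM plus 10% FBS received 23 nL compound or DMSO vehicle; blue-channel (405/460 nm) intensity scored against triamterene as reference fluorophore.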

[16] = qHTS assay to test for compound auto fluorescence at 535 nm (green) in HepG2 cell free culture (AID 720686)
[17] = qHTS assay to test for compound auto fluorescence at 460 nm (blue) in HepG2 cells (AID 720687)
Outline: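 HepG2 cells in MEM with 10% FBS, attached overnight at 37 C, were exposed to compound or DMSO for 1 hr at 37 C, 5% CO2. Blue fluorescence was read at 405/460 nm, with triamterene as reference fluorophore.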

[18] = molecular target: Glucocorticoid receptor (Homo sapiens) (UniProt P04150); assay: qHTS assay to identify small molecule agonists of the glucocorticoid receptor (GR) signaling pathway (AID 720691; active means well fitted activation curve with a large enough effect in the signal ratio in the repeat runs, not every such curve was filed as active; the % refers to the signal ratio)
Chain of Glucocorticoid receptor (Homo sapiens) (P04150 whole entry, looked up): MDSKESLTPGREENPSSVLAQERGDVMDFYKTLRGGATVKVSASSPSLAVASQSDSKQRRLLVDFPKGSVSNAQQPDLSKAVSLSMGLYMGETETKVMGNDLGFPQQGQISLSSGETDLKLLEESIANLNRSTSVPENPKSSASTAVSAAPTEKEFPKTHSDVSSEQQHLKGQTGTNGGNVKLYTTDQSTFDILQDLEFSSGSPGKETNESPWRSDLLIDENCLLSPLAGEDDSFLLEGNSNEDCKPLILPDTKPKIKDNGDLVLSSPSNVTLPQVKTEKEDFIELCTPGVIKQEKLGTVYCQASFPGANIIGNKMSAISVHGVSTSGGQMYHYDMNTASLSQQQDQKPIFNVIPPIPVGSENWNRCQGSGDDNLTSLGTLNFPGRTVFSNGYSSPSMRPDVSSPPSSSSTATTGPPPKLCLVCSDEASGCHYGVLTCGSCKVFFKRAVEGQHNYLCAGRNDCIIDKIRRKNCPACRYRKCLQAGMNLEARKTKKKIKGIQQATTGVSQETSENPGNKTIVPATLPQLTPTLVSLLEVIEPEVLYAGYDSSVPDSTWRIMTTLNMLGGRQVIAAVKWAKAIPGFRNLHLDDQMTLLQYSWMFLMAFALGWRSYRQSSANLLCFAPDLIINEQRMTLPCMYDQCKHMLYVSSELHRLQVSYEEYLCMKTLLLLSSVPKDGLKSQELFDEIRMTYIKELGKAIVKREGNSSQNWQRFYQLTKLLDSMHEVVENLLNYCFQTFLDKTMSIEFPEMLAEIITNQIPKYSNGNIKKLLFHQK
Outline: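 Steps: seed GR-bla HeLa cells, incubate 4 h at 37 C/5% CO2; pin-transfer DMSO-dissolved compounds; incubate 18 h at 37 C; add LiveBLAzer B/G FRET substrate; after 2 h at room temperature, measure fluorescence.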

[19] = molecular target: Glucocorticoid receptor (Homo sapiens) (UniProt P04150); assay: qHTS assay to identify small molecule antagonists of the glucocorticoid receptor (GR) signaling pathway (AID 720692; active means well fitted inhibition curve with a large enough effect in the signal ratio in the repeat runs, not every such curve was filed as active; the % refers to the signal ratio)
Outline: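 Antagonism was scored as loss of dexamethasone-driven (5 nM final) reporter signal in HeLa cells bearing a glucocorticoid response element–beta-lactamase construct, after 18 h compound exposure at 37 C and 2 h FRET substrate loading.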

[20] = qHTS assay to test for compound auto fluorescence at 590 nm (red) in HepG2 cell free culture (AID 720684)
Outline: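 Auto fluorescence equivalency versus Rose Bengal sodium, red channel Ex/Em 540/590 nm; compounds in cell-free MEM/10% FBS; DMSO vehicle control.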

Measured: Potency

NC(=O)c1ccncc1
not listed: [20]
inactive: all other assays above

CCCC(=O)C(=O)O
not listed: [17] | [19]
inactive: all other assays above

CCOC(=O)c1ccc(I)cc1
not listed: [18] | [19]
inactive: all other assays above

CCCCCCCCN
not listed: [17] | [18] | [19] | [20]
inactive: all other assays above

COc1cc(C(=O)NCCCCCC(=O)O)cc(OC)c1OC
inactive: all assays above

CCOC(=O)[C@H](CCc1ccccc1)N[C@@H](C)C(=O)N(CC(=O)O)C1Cc2ccccc2C1
not listed: [9] | [19]
inactive: all other assays above

O=C1CCCCCCCCCCOCCCCO1
not listed: [19] | [20]
inactive: all other assays above
